Data: PubChem BioAssay (NCATS)
Where “and” joins values, the source holds several entries; their conditions need not be identical. Equal entries are not always repeated. Results filed as inconclusive are left out. Calls of active or inactive are those of the source. Unless noted, calls come from the whole dose curve; as a rule, active = well fitted curve in the direction sought with a large enough effect; inconclusive = small, poorly fitted or top-dose-only effect, or another doubt; inactive = no such curve, though single readings can be large; an effect the other way counts as inactive or inconclusive.

Legend:
[1] = qHTS assay for small molecule activators of the nuclear factor-kappa B (NF-kB) signaling pathway (AID 651749; active = well fitted activation curve with a large enough effect in the signal ratio; the % refers to the signal ratio; note: % of control where 0% means no effect); details: NF-kB-bla ME-180 cells, beta-lactamase FRET ratio, 16 h; active compounds read high
Procedure, shortened: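 FRET-based beta-lactamase detection in ME-180 cells reports NF-kB response-element-driven transcription following overnight (16 hr) compound treatment.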

[2] = qHTS assay for environmental chemicals that activate the Aryl hydrocarbon Receptor (AhR) signaling pathway (AID 651777); details: 1A2-DRE human hepatoma cells, luciferase, 24 h; activation: active compounds read high; note: % of control where 0% means no effect; nearly all actives have a fitted effect of over 15% in size
Procedure, shortened: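 Concentration–response screening used 1,200 1A2-DRE cells per well, 24 hr compound exposure (37 C, 5% CO2), and One-Glo luminescence as the AhR-driven CYP1A2 reporter signal.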

[3] = target: Peroxisome proliferator-activated receptor alpha (Homo sapiens) (UniProt Q07869); assay: qHTS assay for small molecule agonists of the peroxisome proliferator-activated receptor alpha (PPARalpha) signaling pathway (AID 651778); details: PathHunter PPARalpha complementation, chemiluminescence, 6 h; max response: active compounds read high; note: % of control where 0% means no effect
Procedure, shortened: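 Chemiluminescence from complemented enzyme reported PPARalpha activation in cells after 6 hr of compound treatment at 37 C. The detection reagent was incubated for 60 min at room temperature, and compounds were scored as agonists.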

[4] = qHTS assay for small molecule agonists of the antioxidant response element (ARE) signaling pathway measured by Nrf2-dependant transcriptional activity (AID 720636; active = well fitted curve in the direction sought with a large enough effect in the repeat runs; an effect the other way counts as inactive or inconclusive;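 note: HepG2 cells with an ARE-driven luciferase reporter; % of control where 0% means no effect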); details: ARE-luc HepG2, Nrf2 luciferase reporter, 16 h; series mostly up to 92.4 µM
Procedure, shortened: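 Attachment 6 hr at 37 C, then compound versus DMSO vehicle for 16 hr in ARE-luc HepG2 cells (1% dialyzed FBS); luminescence recorded 30 min after ONE-Glo addition at room temperature.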

[5] = qHTS assay for small molecule agonists of the antioxidant response element (ARE) signaling pathway measured by Nrf2-dependant transcriptional activity - cell viability counter screen (AID 720653; active = well fitted curve in the direction sought with a large enough effect in the repeat runs; an effect the other way counts as inactive or inconclusive; note: potency is the fitted concentration of half-maximal effect; for max response: % is set by controls: 0 for no effect and ±100 for the full control effect); details: ARE-bla HepG2 viability, CellTiter-Glo ATP luminescence, 16 h; max response: active compounds read low
Procedure, shortened: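 Cytotoxicity counter screen: intracellular ATP quantified by CellTiter-Glo luminescence in the same ARE-bla HepG2 plates, after 16 h compound exposure and a 2 h beta-lactamase substrate step.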

[6] = qHTS Assay for Identifying Gametocytocidal Compounds (AID 743244); note: potency is the fitted concentration of half-maximal effect;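 for max response: % is set by controls: 0 for no effect and ±100 for the full control effect; actives lower the fluorescent signal which means gametocytes are killed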; details: P. falciparum 3D7 stage III-V gametocytes, alamarBlue, 72 h; max response: active compounds read low
Procedure, shortened: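 Compounds are pinned into medium, gametocytes (stage III–V, 3D7, 20,000 cells/well) added, and plates held 72 h at 37 °C in 5% CO2. AlamarBlue follows for 24 h before fluorescence reading.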

[7] = qHTS assay for small molecule disruptors of the mitochondrial membrane potential - 1 hr assay (AID 651754; calls by dose curve; note: nearly all actives have a fitted effect of over 35% in size; note: potency is the fitted concentration of half-maximal effect); details: series mostly up to 92.2 µM
Procedure, shortened: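 Read-out: dye fluorescence at 490 nm ex/535 nm em (monomers) and 540 nm ex/590 nm em (aggregates) in HepG2 cells. Compound exposure 1 hr at 37C, followed by 30 min dye loading.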

[8] = target: Tumor necrosis factor (Homo sapiens) (UniProt P01375); assay: qHTS assay to identify small molecules that stimulate Tumor Necrosis Factor-alpha (TNF-alpha) secretion (AID 651757; active = well fitted curve in the direction sought with a large enough effect in the signal ratio; the % refers to the signal ratio; note: 0% is about no effect); details: Human cells, HTRF 665/615 ratio; series mostly up to 92.2 µM
Procedure, shortened: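 THP-1 cells, 3000/well; compound 17 hrs, 37 C; add cryptate/XL665 anti-TNF-alpha antibody pair; 3 hr RT; TR-FRET (HTRF) read of secreted TNF-alpha. Quantitative HTS format.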

[9] = target: Nuclear receptor ROR-gamma (Homo sapiens) (UniProt P51449); assay: qHTS assay for small molecule antagonists of the retinoid-related orphan receptor gamma (ROR-gamma) signaling pathway (AID 651802); details: ROR-gamma antagonist cell reporter assay; series mostly up to 92.2 µM; note: nearly all actives have a fitted effect of over 60% in size; note: potency is the fitted concentration of half-maximal effect
Procedure, shortened: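 Luciferase read-out: ONE-Glo luminescence after 30 min at room temperature, following 16hr doxycycline induction at 37C, 5% CO2 of CHO cells with TET-inducible ROR and RORE-LUC reporter; decreased luminescence = reduced reporter activity.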

[10] = qHTS assay for small molecule antagonists of the retinoid-related orphan receptor gamma (ROR-gamma) signaling pathway - cell viability counter screen (AID 720652; active = well fitted curve in the direction sought with a large enough effect in the repeat runs; an effect the other way counts as inactive or inconclusive;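 note: compound exposure lasted 16 hr before ATP read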; note: potency is the fitted concentration of half-maximal effect); details: RORgamma reporter cell line viability counter screen; series mostly up to 92.2 µM
Procedure, shortened: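 CHO RORE-LUC/TET-ROR line, 1,000 cells/well, 37 C 5% CO2 5 hr; cpd or DMSO + doxycycline induction, 16 hr. CellTiter-Glo, 30 min RT, luminescence = ATP content.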

[11] = qHTS assay to identify small molecules that stimulate interleukin-8 (IL-8) secretion (AID 651758; active = well fitted activation curve with a large enough effect in the signal ratio; the % refers to the signal ratio; note: 0% is about no effect); details: HTRF ratio (665/615); series mostly up to 92.2 µM
Procedure, shortened: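 Secreted IL-8 measured homogeneously by TR-FRET (two labelled anti-IL-8 antibodies, 1-3 h at room temperature) after a 16 h, 37 C compound treatment of THP-1 cells at 2000 cells/well.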

Chain of Nuclear receptor ROR-gamma (Homo sapiens) (P51449 whole entry, looked up): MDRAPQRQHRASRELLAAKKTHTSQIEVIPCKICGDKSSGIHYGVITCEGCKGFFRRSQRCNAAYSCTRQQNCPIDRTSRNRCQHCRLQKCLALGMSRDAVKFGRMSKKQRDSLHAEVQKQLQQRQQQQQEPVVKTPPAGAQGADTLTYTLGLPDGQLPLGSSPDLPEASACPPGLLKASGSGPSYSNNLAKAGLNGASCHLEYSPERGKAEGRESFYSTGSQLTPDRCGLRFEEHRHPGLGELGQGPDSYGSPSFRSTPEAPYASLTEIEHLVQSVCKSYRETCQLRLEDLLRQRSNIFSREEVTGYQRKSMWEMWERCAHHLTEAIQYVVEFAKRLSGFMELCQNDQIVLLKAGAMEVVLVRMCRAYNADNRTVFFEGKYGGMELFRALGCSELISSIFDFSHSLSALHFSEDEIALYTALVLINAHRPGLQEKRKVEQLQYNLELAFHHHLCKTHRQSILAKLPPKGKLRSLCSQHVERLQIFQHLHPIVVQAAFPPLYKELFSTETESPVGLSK
Chain of Peroxisome proliferator-activated receptor alpha (Homo sapiens) (Q07869 whole entry, looked up): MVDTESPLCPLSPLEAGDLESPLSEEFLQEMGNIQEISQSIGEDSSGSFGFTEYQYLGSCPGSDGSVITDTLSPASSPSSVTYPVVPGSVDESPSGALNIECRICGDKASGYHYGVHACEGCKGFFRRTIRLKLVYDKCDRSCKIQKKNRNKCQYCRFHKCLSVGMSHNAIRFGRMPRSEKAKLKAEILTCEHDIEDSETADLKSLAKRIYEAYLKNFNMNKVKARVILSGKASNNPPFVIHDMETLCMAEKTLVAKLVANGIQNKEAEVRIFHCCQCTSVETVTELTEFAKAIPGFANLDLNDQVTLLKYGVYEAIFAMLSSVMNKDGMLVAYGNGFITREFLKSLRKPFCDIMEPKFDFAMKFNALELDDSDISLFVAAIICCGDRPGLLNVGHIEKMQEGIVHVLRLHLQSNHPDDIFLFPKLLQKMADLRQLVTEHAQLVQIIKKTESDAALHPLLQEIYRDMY
Chain of Tumor necrosis factor (Homo sapiens) (P01375 whole entry, looked up): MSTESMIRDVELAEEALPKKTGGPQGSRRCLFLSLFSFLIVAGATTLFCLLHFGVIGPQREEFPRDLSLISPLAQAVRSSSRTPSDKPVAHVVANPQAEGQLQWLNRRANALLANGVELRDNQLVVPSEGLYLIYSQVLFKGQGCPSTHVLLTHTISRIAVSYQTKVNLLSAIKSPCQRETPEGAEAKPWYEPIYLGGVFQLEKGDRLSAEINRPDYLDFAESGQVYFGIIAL

CCCCCCCCCCCCCCCC[N+](C)(C)C
active: Potency [6] 10 µM
inactive: activation [1] 1.41% | activation [2] 0.975% and 0.339% | max response [3] 1.77% and -0.579% | Potency [4] | max response [5] -27.3% and -1.44%

CN(C)NC(=O)CCC(=O)O
inactive: activation [1] 0.502% and -0.298% | Potency [7] | outcome [8] | activation [2] 0.139% and -1.5% | max response [3] 0.401% and -4.12% | Potency [9] | Potency [4] | Potency [10] | max response [5] -0.912% and -0.667%

CCO/N=C(\CC)C1=C(O)CC(c2c(C)cc(C)cc2C)CC1=O (stereo not drawn)
inactive: activation [1] 0.436% | activation [2] -2.09% | max response [3] -0.461% | Potency [4] | max response [5] 1.75% | max response [6] 13.9%

COCCOCCO
inactive: activation [1] -0.521% and -1.09% | activation [2] -0.559% and 0.0587% | max response [3] -0.0911% and 0.363% | max response [5] -0.036% and -2.85% | max response [6] -9.77%

CCCCCC[C@H]1C(=O)O[C@H](C)[C@H](NC(=O)c2cccc(NC=O)c2O)C(=O)O[C@@H](C)[C@@H]1OC(=O)CC(C)C
inactive: activation [1] 2.55% | activation [2] -1.12% | max response [5] -26.8%

Nc1ccc([N+](=O)[O-])cc1
inactive: activation [1] -0.186% | outcome [8] | outcome [11] | max response [3] -2.66% | Potency [9] | Potency [4] | Potency [10] | max response [5] -0.336% | max response [6] -13.4%

OCCCBr
inactive: activation [1] -0.539% | outcome [8] | activation [2] 1.3% | max response [3] -3.35% | Potency [9] | Potency [10] | max response [5] 4.92% | max response [6] 31%

O=C(Nc1ccccc1-c1ccc(Cl)cc1)c1cccnc1Cl
inactive: activation [1] 0.368% | activation [2] 0.984% | max response [3] 0.0876% | max response [5] -1.23% | max response [6] 10.9%

O=S(=O)(O)C(F)(F)C(F)(F)C(F)(F)C(F)(F)F
inactive: activation [1] -0.249% and 0.21% | activation [2] 1.87% and 3.11% | max response [3] 5.33% and 1.27% | max response [5] -3.1% and 4.61% | max response [6] -9.45%

CS(=O)(=O)c1ccc(C(=O)C2C(=O)CCCC2=O)c([N+](=O)[O-])c1
inactive: activation [1] -0.467% | activation [2] 3.32% | max response [3] -3.08% | max response [5] -7.62% | max response [6] -23.2%

CCCN(CCC)c1c([N+](=O)[O-])cc(S(N)(=O)=O)cc1[N+](=O)[O-]
inactive: activation [1] -2.96% | activation [2] -1.72% | max response [3] 9.4%

O=C(O)COc1nc(Cl)c(Cl)cc1Cl
inactive: activation [1] 0.434% | activation [2] 0.732% | max response [3] -3.53% | max response [5] -15.1% | max response [6] 14.5%

CC(=O)[O][Hg][c]1ccccc1
inactive: activation [2] -9.33% and -11.2% | max response [3] -13.3% and -4.57%
active: Potency [7] 16.8 µM | Potency [9] 0.531 µM | Potency [10] 1.33 µM | Potency [5] 35.5 µM and 14.1 µM | Potency [6] 1.12 µM

C=CCC1=C(C)C(OC(=O)C2C(C=C(C)C)C2(C)C)CC1=O (stereo not drawn)
inactive: activation [1] 0.983% and 2.07% | activation [2] 0.269% and 0.976% | max response [3] 4.18% | max response [5] 6.17% and -10.4% | max response [6] -9.3%

O=[N+]([O-])c1cc([N+](=O)[O-])c2ccccc2c1
inactive: activation [1] -0.323% | outcome [8] | activation [2] 11.7% | max response [3] -4.32% | Potency [9] | Potency [10] | max response [5] -11.7% | max response [6] -17.3%
active: Potency [7] 33.5 µM

O=[N+]([O-])c1c(Cl)c(Cl)cc(Cl)c1Cl
inactive: activation [1] -0.885% | Potency [7] | outcome [8] | outcome [11] | activation [2] 4.33% | max response [3] 0.293% | Potency [9] | Potency [10] | max response [5] 0.0593% | max response [6] -14.2%

CCCCC(CC)COC(=O)c1ccccc1C(=O)OCC(CC)CCCC (stereo not drawn)
inactive: activation [1] 0.371% and -1.46% | Potency [7] | outcome [8] | activation [2] -0.0838% and 0.859% | max response [3] -1.13% and 3.57% | Potency [10] | max response [5] -8.88% and -12.5% | max response [6] 10.4%
